According to PubChem BioAssay (EPA / NIEHS):
Results filed as inconclusive are left out. The source made the active and inactive calls. Rule for the calls, unless noted: active = hit-call score of the fitted dose curve at least 0.9, where 1 is the maximum; inconclusive = response in the unintended direction; inactive = score below 0.9.

Key:
[1] = Tanguay_ZF_120hpf_EYE_legacy: (Legacy) Oregon State University Tanguay Lab 120 Hour Post-fertilization zebrafish Assay for Eye Malformation (AID 2283636)
In short: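 Static waterborne exposure of dechorionated zebrafish embryos (strain Tropical 5D), 6 to 120 hpf, sealed plates at 28C, 0.64% DMSO vehicle. Eye malformation is scored as a binary endpoint, with gain of signal analysed relative to DMSO.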

[2] = Tanguay_ZF_120hpf_SNOU_legacy: (Legacy) Oregon State University Tanguay Lab 120 Hour Post-fertilization zebrafish Assay for Snout Malformation (AID 2283637)
In short: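 Dechorionated zebrafish, individually housed from 6 hpf in covered, sealed wells at 28C with 0.64% DMSO vehicle, were examined at 120 hpf for snout malformation. Responses were binary and analysed positive-direction relative to DMSO.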

[3] = Tanguay_ZF_120hpf_JAW_legacy: (Legacy) Oregon State University Tanguay Lab 120 Hour Post-fertilization zebrafish Assay for Jaw Malformation (AID 2283638)
In short: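 Steps: dechorionate 4 hpf embryos (pronase); plate 1/well at 6 hpf; add test chemical, 0.64% DMSO final; seal, cover, hold at 28C statically to 120 hpf; score jaw defect presence/absence microscopically. Dead embryos not scored.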

[4] = Tanguay_ZF_120hpf_BRAI_legacy: (Legacy) Oregon State University Tanguay Lab 120 Hour Post-fertilization zebrafish Assay for Brain Malformation (AID 2283641)
In short: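 Wild-type 5D larvae, static waterborne exposure to 120 hpf, 28C, 0.64% v/v DMSO. Brightfield scoring of brain defects, binary; dead embryos excluded. Positive ctrl 5uM trimethyltin chloride.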

[5] = Tanguay_ZF_120hpf_SOMI_legacy: (Legacy) Oregon State University Tanguay Lab 120 Hour Post-fertilization zebrafish Assay for Somite Malformation (AID 2283647)
In short: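 Read-out: presence or absence of somite malformation in 120 hpf larvae, gain-of-signal relative to DMSO baseline. Embryos lacked chorion (pronase, 4 hpf) and were exposed statically from 6 hpf at 28C; dead larvae not scored.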

[6] = Tanguay_ZF_120hpf_PFIN_legacy: (Legacy) Oregon State University Tanguay Lab 120 Hour Post-fertilization zebrafish Assay for Pectoral Fin Malformation (AID 2283648);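 note: each larva judged yes or no for fin defect by brightfield with dead larvae skipped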
In short: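 Scoring of pectoral fin malformation was binary, made at 120 hpf on larvae exposed statically from 6 hpf after enzymatic chorion removal. Activity was fitted upward relative to DMSO controls at 0.64% (vol/vol).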

[7] = Tanguay_ZF_120hpf_CFIN_legacy: (Legacy) Oregon State University Tanguay Lab 120 Hour Post-fertilization zebrafish Assay for Caudal Fin Malformation (AID 2283649)
In short: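 Binary presence or absence of caudal fin malformation at 120 hpf, read by brightfield microscopy, with DMSO as baseline. Larvae came from 5D wild-type embryos exposed statically from 6 hpf at 28C after pronase dechorionation.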

[8] = Tanguay_ZF_120hpf_CIRC_legacy: (Legacy) Oregon State University Tanguay Lab 120 Hour Post-fertilization zebrafish Assay for Circulatory Malformation (AID 2283651)
In short: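 Embryos are dechorionated at 4 hpf, plated one per well at 6 hpf, then held under static exposure at 28C until 120 hpf. Malformations are recorded as binary calls; mortality excludes other endpoints.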

[9] = read-out: kallikrein-3 (KLK3), KLK3 (gene 354); experiment: LTEA_HepaRG_KLK3: Life Technologies and Expression Analysis (LTEA) Assay for kallikrein-3 (KLK3) using HepaRG (AID 2283652; active = hit-call score of the fitted dose curve at least 0.9, where 1 is the maximum; inactive = score below 0.9); settings: mRNA level, 48 h; actives raise or lower the signal
In short: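 KLK3 transcript levels were measured by TaqMan qRT-PCR with normalisation to three housekeeping genes. HepaRG cultures received chemicals for 48 h at up to 100 uM (half-log, 8 points, 0.5% DMSO vehicle), fitted in both directions against DMSO.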

[10] = read-out: solute carrier (SLC22A6), SLC22A6 (gene 9356); experiment: LTEA_HepaRG_SLC22A6: Life Technologies and Expression Analysis (LTEA) Assay for solute carrier (SLC22A6) using HepaRG (AID 2283653; active = hit-call score of the fitted dose curve at least 0.9, where 1 is the maximum; inactive = score below 0.9); settings: mRNA level, 48 h; actives raise or lower the signal
In short: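 Read-out is SLC22A6 transcript level by qRT-PCR, normalised to three housekeeping genes and fitted for gain or loss relative to 0.5% DMSO vehicle. Human HepaRG cells received chemicals at up to 100 uM for 48 h.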

Measured: outcome

O=C(N[C@H]1CN2CCC1CC2)c1ccc2c(c1)OCCO2
inactive: [1] | [2] | [3] | [4] | [5] | [6] | [7] | [8]

Clc1cccc(Cl)c1
inactive: [1] | [2] | [3] | [5] | [6] | [8]

N#Cc1cccnc1
inactive: [1] | [2] | [3] | [4] | [5] | [6] | [7] | [8]

CC(C)(C)c1ccccc1O
inactive: [1] | [2] | [3] | [4] | [5] | [6] | [7] | [8]

CC(C)O.CC(C)O.OCCN(CCO)CCO.OCCN(CCO)CCO.[Ti]
inactive: [2] | [3] | [4] | [5] | [8]

CN(C)C(=S)S
inactive: [1] | [2] | [3] | [4] | [5] | [6] | [8]

Oc1c(Cl)cc(Cl)cc1Cl
inactive: [1] | [2] | [3] | [5] | [6] | [7] | [8]

CCCCCCCCCCCCc1cccc(S(=O)(=O)O)c1
inactive: [1] | [3] | [4] | [5] | [6] | [8]

Clc1cccc(Cl)c1Cl
inactive: [1] | [2] | [3] | [4] | [5] | [6] | [7] | [8]

OCCN(CCO)CCO
inactive: [1] | [2] | [3] | [4] | [5] | [6] | [7] | [8]

Cc1cc(C)cc(C)c1
inactive: [1] | [2] | [3] | [4] | [6] | [7] | [8] | [9] | [10]

O=C(O)C1(c2ccc3c(c2)OC[C@H](Cc2ccc(-c4ccccc4)cc2)[C@H]3O)CCCC1
inactive: [1] | [2] | [4] | [5] | [8]

COc1ccccc1N
inactive: [1] | [2] | [3] | [4] | [6] | [8]

Oc1cc(Cl)c(Cl)cc1Cl
inactive: [1] | [2] | [3] | [4] | [5] | [6] | [7] | [8]
